PubChem BioAssay (NCATS)
Inconclusive results are not listed. A number with no mark means an inactive call. Calls come from the whole dose curve; as a rule, active = well fitted inhibition curve with a large enough effect; inconclusive = small, poorly fitted or top-dose-only effect, or effect the other way; inactive = flat fitted curve, though single readings scatter.

These compounds were tested against Ubiquitin carboxyl-terminal hydrolase 2 (Homo sapiens) (UniProt O75604) (assay: qHTS Validation Assay for Inhibitors of Ubiquitin-specific Protease USP2a Using CHOP2 as the Reporter (AID 463106)). Details: USP2a cleavage of CHOP2 reporter, enzymatic; series mostly up to 38.3 µM; activity, negative = inhibition: at the top concentration.
Sequence of Ubiquitin carboxyl-terminal hydrolase 2 (Homo sapiens) (O75604 whole entry, looked up): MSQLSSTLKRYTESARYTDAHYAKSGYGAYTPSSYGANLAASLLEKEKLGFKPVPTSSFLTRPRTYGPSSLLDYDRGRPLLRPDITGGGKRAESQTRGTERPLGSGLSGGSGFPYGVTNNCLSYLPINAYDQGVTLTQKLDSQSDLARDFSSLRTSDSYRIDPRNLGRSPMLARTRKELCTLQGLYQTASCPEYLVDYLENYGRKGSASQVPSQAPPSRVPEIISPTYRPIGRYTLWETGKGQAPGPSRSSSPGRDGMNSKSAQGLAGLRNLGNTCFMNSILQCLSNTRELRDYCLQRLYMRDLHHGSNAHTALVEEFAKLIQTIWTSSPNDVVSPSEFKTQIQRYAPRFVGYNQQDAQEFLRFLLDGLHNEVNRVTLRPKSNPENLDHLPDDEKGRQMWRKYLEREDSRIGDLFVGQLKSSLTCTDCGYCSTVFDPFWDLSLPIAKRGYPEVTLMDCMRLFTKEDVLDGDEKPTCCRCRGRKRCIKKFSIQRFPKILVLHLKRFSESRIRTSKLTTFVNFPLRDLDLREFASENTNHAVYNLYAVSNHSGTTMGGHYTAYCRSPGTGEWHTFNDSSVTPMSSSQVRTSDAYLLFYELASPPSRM
Description: NIH Molecular Libraries Screening Centers Network [MLSCN]
NIH Chemical Genomics Center [NCGC]
PI Name: Nicholson, Ben. Progenra Inc, Malvern, PA
Homeostasis of cellular proteins is maintained through a combination of synthesis and degradation. The pathway that accounts for the majority of protein degradation is the ubiquitin-proteasomal pathway. Ubiquitin (Ub) is highly conserved in all cells and the generation of a multi-Ub chain typically targets proteins for degradation by the proteasome. However, ubiquitination is highly reversible and dynamic. Deubiquitination, the reverse process, is catalyzed through the action of enzymes referred to as isopeptidases or deubiquitinating enzymes (DUBs). This group of enzymes is collectively responsible for maintaining adequate pools of free ubiquitin and regulating the ubiquitination status of cellular proteins. The class of DUBs referred to as the ubiquitin-specific proteases (USP) family functions endoproteolytically to cleave Ub chains from a wide range of protein substrates. USP2a deubiquitinates fatty acid synthase (FASN) which has recently been identified as an emerging oncology target. To identify inhibitors of USP2a a cell-free assay was employed.
The reporter enzyme chosen is an enterokinase called CHOP2, which is activated when the Ub is cleaved by USP2. The free and now activated reporter can subsequently act on its reporter substrate. […] The assay was developed by Progenra, Inc. and has been licensed for sale by LifeSensors, Inc. as Ub-CHOP2-Reporter-Kit (#PR1101).
NCGC Assay Protocol Summary:
The assay buffer, prepared fresh at the day of the assay, contains 20mM Tris-HCl pH 8.0, 2mM CaCl2, 2mM beta-Mercaptoethanol, 0.05% CHAPS. 3ul of 20nM (10nM final) USP2 core, which is stored on ice, is dispensed into a medium-binding black solid Kalypsys 1,536 well plate using the Kalypsys dispenser. The assay plate is then pinned with 23nL compound with the Kalypsys pintool in columns 5-48. The controls are pinned as follows: column 1 two-fold dilutions of 2M NEM in duplicate; column 2 2M NEM (final concentration 38.2mM); column 3&4 DMSO. The assay plate is incubated at RT for 30min. Subsequently, 1.5uL of 100nM (25nM final) Ub-CHOP2 and 1.5uL of 100nM (25nM final) Reporter Substrate (both stored on ice and protected from light) were dispensed into the plate using the Kalypsys dispenser. Plates were read after 60min RT incubation on a ViewLux (Perkin Elmer) plate reader using the following wavelengths Ex 485nm /Em 531nm.
Data were normalized to the to AC100 inhibition (NEM). Concentration-response curves were fitted to the normalized data and the concentration-response curves were then classified based on curve quality (r2), response magnitude and degree of measured activity. The time zero reading was used to flag fluorescence artifacts.
Keywords: ubiquitination, deubiquitination, proteases, profluorescent, MLSMR, MLPCN, NIH Roadmap, qHTS, NCGC

Compound	activity, negative = inhibition [%]
CC1CC2C3CCC4=CC(=O)C=C[C@]4(C)[C@@]3(F)[C@@H](O)C[C@]2(C)[C@@]1(O)C(=O)CO (stereo partly specified)	-0.755
CCN(CC)CCn1c(=O)c(Cc2ccc(OC)cc2)nc2ccccc21	-0.808
NC(=O)c1ccc2[nH]ccc2c1	-1.73
CC(C)NCC(O)c1ccc(NS(C)(=O)=O)cc1 (stereo unspecified)	-0.823
CCN1CCCC1CNC(=O)c1cc(S(N)(=O)=O)ccc1OC (stereo unspecified)	-1.17
CCCCS(=N)(=O)CCC(N)C(=O)O (stereo unspecified)	-0.283
CC(=O)[C@H]1CC[C@H]2[C@@H]3CCC4=CC(=O)CC[C@]4(C)[C@H]3CC[C@]12C	1.46
COc1cc2nc(N3CCCN(C)CC3)nc(NC3CCN(Cc4ccccc4)CC3)c2cc1OC	-4.57
CC1=C(C(=O)O)N2C(=O)[C@@H](NC(=O)C(N)c3ccccc3)[C@H]2SC1 (stereo partly specified)	1.09
O=C(O)C1CCCN(CCC=C(c2ccccc2)c2ccccc2)C1 (stereo unspecified)	-3.65
NC(=O)c1cccc(N)c1	4.44
CCN(CC)CC#CCOC(=O)C(O)(c1ccccc1)C1CCCCC1 (stereo unspecified)	1.73
COc1cc2ncnc(Nc3cccc(Cl)c3)c2cc1OC	0.816
Cc1ccc(S(=O)(=O)N[C@@H](Cc2ccccc2)C(=O)CCl)cc1	2.9
OCc1ccc(-c2nn(Cc3ccccc3)c3ccccc23)o1	-9.39
Nc1nc(N)c2nc(CNc3ccc(C(=O)NC(CCC(=O)O)C(=O)O)cc3)cnc2n1 (stereo unspecified)	2.66
